Screens (PubChem BioAssay)
Only some compounds are listed: those with a hit (about 19% of all), similar ones and a draw of the others.
KB-3-1 cytotox = KB-3-1 parental cell cytotoxicity; KB-3-1 viability, CellTiter-Glo ATP luminescence, 72 h; Potency, µM (titrated, usually from 46.1 µM), most hits filed as cytotoxic; 400,000 tested, 1.4% active; note: nearly all actives have a fitted effect of over 60% in size
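Cytotoxicity in the drug-sensitive parental line KB-3-1 was scored as loss of CellTiter-Glo luminescence following 72 h incubation with compound. Values come from curve fitting of normalized concentration-response data.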
HT1080 IDH1KD tx = HT-1080 IDH1 knockdown cell toxicity (counter line) | HT-1080 IDH1 knockdown viability, ATP luminescence, 48 h | Potency, µM (highest dose often 46.1 µM), inactives show top-dose activity, negative = toxicity, usual class: cytotoxic | 360,000 tested, 2% active | AID 686971;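 note: 0% = DMSO wells and -100% = cell-free medium wells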
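After a 2 h attachment period, IDH1KD HT-1080 cells took pin-transferred compound for 48 h at 37 °C; ATP-based luminescence after 10 min room-temperature reagent incubation reported viability.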
TDP1 cell noCPT = qHTS for Inhibitors of human tyrosyl-DNA phosphodiesterase 1 (TDP1): qHTS in cells in absence of CPT. DT40 Tdp1-/- hTDP1 cells, no CPT, ATP luminescence, 48 h. AID 686978, 2013. Potency, µM (highest dose often 46.2 µM), inactives show at the highest dose activity change, negative = growth inhibition, hits mostly inhibitors. 420,000 tested, 15% active; note: nearly all actives have a fitted effect of over 55% in size
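A cellular qHTS used chicken DT40 cells lacking endogenous Tdp1 but carrying stably transfected human TDP1. Compounds were applied without camptothecin, and cell growth kinetics were judged by ATP-dependent luminescence after ≥48 hr.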
HT1080NT lethal = kills 2HG-producing HT-1080-NT fibrosarcoma cells; HT-1080-NT fibrosarcoma viability, CellTiter-Glo ATP luminescence, 48 h; AID 686970; Potency, µM (top dose mostly 46.1 µM), for inactives: at the top dose activity, negative = less viability, most hits filed as cytotoxic; 360,000 tested, 1.6% active;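 note: NT is the 2HG producing partner of a matched IDH1 knockdown line; 0% = DMSO-treated cells and -100% = media-only wells without cells; nearly all actives have a fitted effect of over 55% in size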
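Viability of the 2HG-overproducing fibrosarcoma line after 48 hours of compound exposure at 37 degrees C was determined by luminescence with CellTiter-Glo, and concentration-effect curves were then fitted and categorized.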
DT40 TDP1 CPT = growth inhibition of DT40 Tdp1-/-;hTDP1 cells with camptothecin (screen for TDP1 inhibitors). Potency, µM (highest dose often 46.2 µM), without a hit: at the highest dose activity change, negative = growth inhibition, actives largely listed as inhibitors. chicken DT40 Tdp1-/-;hTDP1 cells + 20 nM CPT, ATP luminescence, 48 h. AID 686979. 420,000 tested, 12% active; note: nearly all actives have a fitted effect of over 55% in size
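Cell growth measured by CellTiter-Glo luminescence after a minimum 48 h, 37 C compound exposure with 20 nM CPT in Tdp1-knockout DT40 cells stably expressing hTDP1, seeded 400/well; qHTS titration format.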
KB-V1 MDR tox = kills drug-selected multidrug resistant KB-V1 cells. AID 1347076. KB-V1 MDR cells viability, CellTiter-Glo, 72 h. Potency, µM (titrated, usually from 46.1 µM), actives largely listed as cytotoxic. 400,000 tested, 3.4% active; note: nearly all actives have a fitted effect of over 60% in size
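Luminescent ATP read-out (CellTiter-Glo, 10 min) measures survival of drug-selected KB-V1 MDR cells after 72 h, 37 degrees C compound exposure. Medium: phenol-red-free DMEM, 10% FBS. Values from fitted concentration-response curves.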
Numbers without * were called inactive; i = inactive; ? = inconclusive; / = no result given; [ ] = dose if it differs, or a comment. Calls come from the whole dose curve; as a rule, active = well fitted curve in the direction sought with a large enough effect; inconclusive = small, poorly fitted or top-dose-only effect, or another doubt; inactive = no such curve, though single readings can be large; an effect the other way counts as inactive or inconclusive. Unless noted, % is set by controls: 0 for no effect and ±100 for the full control effect; potency is the fitted concentration of half-maximal effect.

SMILES | KB-3-1 cytotox | HT1080 IDH1KD tx | TDP1 cell noCPT | HT1080NT lethal | DT40 TDP1 CPT | KB-V1 MDR tox
Cc1nc2cc(NC(=O)[C@@H]3C[C@@H](Sc4ccccn4)CN3Cc3cccc(F)c3)ccc2s1 | / | / | -19% | / | 15%[9.04 µM] | /
O=C1CN(CCN2CC(=O)NC(=O)C2)CC(=O)N1 | i | / | 7.1µM* | / | 7.9µM* | i
CSc1ccc(-c2nc3ccc(C)cn3c2Nc2ccccc2C)cc1 | i | / | 7% | / | -18% | i
Cc1ccc(CN2[C@H](C)[C@H](c3ccccc3)OCCS2(=O)=O)cc1 | 23µM* | / | ? | / | ? | 16µM*
COc1cc2c(cc1NC(=O)COCC(=O)O)oc1ccccc12 | i | 15% | 2% | 16% | 13% | i
COc1ccc(/C=N/NC(=O)c2cccc([N+](=O)[O-])c2)cc1OC | i | 2% | 9% | -3% | -10% | i
Cc1ccc(-n2nnnc2SCC(=O)NCC2(N3CCOCC3)CCCCC2)c(C)c1 | i | -3% | 16µM* | 4% | ? | 21µM*
S=C(NCc1cccs1)Nc1cccc(Cl)c1 | ? | ? | ? | ? | -18% | i
CCOC(=O)c1ccccc1NC(=O)c1ccc(Cl)c(S(=O)(=O)N2CCOCC2)c1 | i | 16% | 16µM* | 10% | ? | 7.3µM*
CCc1ccc(-c2cn3c(n2)sc2cc(C(=O)NCC(C)c4ccccc4)ccc23)cc1 (stereo unspecified) | / | / | -15% | / | ? | /
CCN(CC)c1ccc(S(=O)(=O)N2CCOCC2)cc1NC(=O)CN1CCc2ccccc2C1 | i | ? | 7.3µM* | -11% | 4.6µM* | ?
O=C(Nc1nccs1)c1ccc(-c2ccc(F)c(Cl)c2)o1 | i | -9% | ? | 2% | ? | i
Cc1ccccc1S(=O)(=O)Cc1ccc(C(=O)NCCN(Cc2ccccc2)C(C)C)o1 | i | 11% | 16µM* | 11% | ? | ?
N#CCCN(Cc1ccccc1)C(C(=O)NC1CCCCC1)c1cc2ccccc2o1 (stereo unspecified) | ? | ? | 18µM* | -25% | 21µM* | ?
CCn1c(C(=O)N2CCC(C(=O)NCc3ccc(OC)cc3)CC2)cc2sccc21 | i | -8% | -15% | -11% | ? | i
CC1(C(=O)Nc2ccc3c(c2)OCO3)CCN1C(=O)Cc1cccs1 (stereo unspecified) | i | -2% | ? | -5% | ? | i
CCc1nnc2n1N=C(c1ccc([N+](=O)[O-])cc1)CS2 | i | 7% | -22% | 6% | 0% | i
CC(C)N(CCNC(=O)c1ccc(CS(=O)(=O)c2c(Cl)cccc2Cl)o1)Cc1ccccc1 | i | -3% | ? | -14% | 21µM* | i
O=c1c2c([nH]c3ccccc13)CCCCC2 | i | -5% | ? | ? | -28% | i
O=C(Nc1cccnc1Cl)C1CCCN(c2ncnc3c2nc2n3CCCCC2)C1 (stereo unspecified) | i | 12% | ? | 0% | ? | i
N#Cc1ccc(NC(=O)COCc2cc(-c3ccc(F)cc3)on2)cc1 | i | / | 21µM* | / | ? | ?
CCCCCCCCCCCCCCCC[n+]1ccc(/C=C/c2c[nH]c3ccccc23)cc1 | 12µM* | / | 0.71µM* | / | 0.89µM* | ?
Cc1ccc(N2C(=O)CC(N(CCc3ccccc3)C(=S)Nc3ccc(N(C)C)cc3)C2=O)cc1 (stereo unspecified) | i | ? | ? | -8% | 18µM* | i
COCc1ccc(C(=O)N2CCCC(CCC(=O)NCc3ccccc3F)C2)o1 (stereo unspecified) | ? | ? | 2.9µM* | 15µM* | 3.7µM* | ?
CCOc1ccc(C(=O)Nc2ccc(N3CCN(C(C)=O)CC3)cc2)cc1[N+](=O)[O-] | i | 8% | ? | 16% | ? | ?
